Several values for one entry are separate records, joined by “and”; a condition that tells them apart may be missing. Equal entries are not always repeated. About 2,000 (36%) of roughly 5,500 compounds were called active. Another 18% or so got no clear call; they are omitted. Cut-off read from the data, not from the text of the source: active = normalized growth mostly below about 0.91 (no sharp cut-off); inconclusive = no clear call, values can overlap the other calls; inactive = mostly above about 0.92. The list shows a part of the results.
Assay: chemical genetic growth profiling, strain panel (AID 1159580);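 note: tested at 20 µM; growth read once vehicle control cultures reached saturation at 30 °C; 1 = growth at the plate median or of vehicle wells; lower values mean less growth of the strain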
Details: S. cerevisiae deletion strains, growth OD

Measured: normalized growth

CC[C@@]1(O)C(=O)OCc2c1cc1n(c2=O)Cc2cc3cc(O)ccc3nc2-1
inactive: locus YAL021C, strain ccr4, stronger effect = lower value 1.05 | locus YAL026C, strain drs2, stronger effect = lower value 1.01 | locus YAL030W, strain snc1, stronger effect = lower value 1.02 | locus YBL061C, strain skt5, stronger effect = lower value 1.01 | locus YBR009C, strain hhf1, stronger effect = lower value 0.972 | locus YBR021W, strain FUR4, stronger effect = lower value 1.01 | locus YBR023C, strain chs3, stronger effect = lower value 1.02 | locus YBR171W, strain sec66, stronger effect = lower value 1.02 | locus YBR229C, strain ROT2, stronger effect = lower value 1.01 | locus YBR231C, strain swc5, stronger effect = lower value 0.98 | locus YBR279W, strain paf1, stronger effect = lower value 1.03 | locus YCL011C, strain gbp2, stronger effect = lower value 1.02 | locus YCL016C, strain dcc1, stronger effect = lower value 1.01 | locus YCL029C, strain bik1, stronger effect = lower value 0.992 | locus YCL069W, strain vba3, stronger effect = lower value 1.01 | locus YCR088W, strain abp1, stronger effect = lower value 1.01 | locus YDL005C, strain med2, stronger effect = lower value 1.02 | locus YDL035C, strain GPR1, stronger effect = lower value 1.01 | locus YDL040C, strain nat1, stronger effect = lower value 1.02 | locus YDL074C, strain BRE1, stronger effect = lower value 1 | locus YDL101C, strain DUN1, stronger effect = lower value 1.03 | locus YDL185W, strain tfp1, stronger effect = lower value 0.996 | locus YDL192W, strain arf1, stronger effect = lower value 0.983 | locus YDR001C, strain nth1, stronger effect = lower value 0.992 | locus YDR069C, strain doa4, stronger effect = lower value 1.01 | locus YDR101C, strain arx1, stronger effect = lower value 0.986 | locus YDR137W, strain rgp1, stronger effect = lower value 0.997 | locus YDR159W, strain sac3, stronger effect = lower value 0.946 | locus YDR162C, strain NBP2, stronger effect = lower value 1.02 | locus YDR195W, strain ref2 1.01 | locus YDR297W, strain sur2, stronger effect = lower value 0.987 | locus YDR318W, strain mcm21, stronger effect = lower value 0.992 | locus YDR334W, strain swr1, stronger effect = lower value 1.04 | locus YDR335W, strain msn5, stronger effect = lower value 0.997 | locus YDR388W, stronger effect = lower value 0.989 | locus YDR392W, strain spt3, stronger effect = lower value 0.976 | locus YDR502C, strain sam2, stronger effect = lower value 0.973 | locus YEL003W, strain gim4, stronger effect = lower value 0.995 | locus YEL037C, strain rad23, stronger effect = lower value 1.01 | locus YEL061C, strain CIN8 (second series), stronger effect = lower value 1.01 | locus YEL061C, strain CIN8, stronger effect = lower value 1.01 | locus YER015W, strain faa2, stronger effect = lower value 0.993 | locus YER016W, strain bim1, stronger effect = lower value 1.02 | locus YER110C, stronger effect = lower value 0.991 | locus YER111C, strain swi4, stronger effect = lower value 1.01 | locus YER155C, strain BEM2 (second series), stronger effect = lower value 0.972 | locus YER155C, strain BEM2, stronger effect = lower value 1.01 | locus YER167W, strain BCK2, stronger effect = lower value 1.01 | locus YFR010W, strain ubp6, stronger effect = lower value 0.972 | locus YGL078C, strain dbp3, stronger effect = lower value 0.99 | locus YGL086W, strain mad1, stronger effect = lower value 0.988 | locus YGL167C, strain pmr1, stronger effect = lower value 1.01 | locus YGL173C, strain kem1, stronger effect = lower value 0.97 | locus YGL227W, strain vid30, stronger effect = lower value 1.01 | locus YGL240W, strain doc1, stronger effect = lower value 0.947 | locus YGL248W, strain PDE1, stronger effect = lower value 1.03 | locus YGL253W, strain hxk2, stronger effect = lower value 1 | locus YGR078C, strain PAC10, stronger effect = lower value 1.02 | locus YGR135W, strain pre9, stronger effect = lower value 0.991 | locus YGR252W, strain gcn5, stronger effect = lower value 0.972 | locus YHR013C, strain ard1, stronger effect = lower value 1.03 | locus YHR027C, strain rpn1, stronger effect = lower value 1 | locus YHR030C, strain SLT2, stronger effect = lower value 1.02 and 0.974 | locus YHR079C, strain IRE1 (second series), stronger effect = lower value 0.981 | locus YHR079C, strain IRE1, stronger effect = lower value 0.952 | locus YHR094C, strain hxt1, stronger effect = lower value 0.98 | locus YHR129C, strain ARP1, stronger effect = lower value 1.01 | locus YHR142W, strain chs7, stronger effect = lower value 1.02 | locus YHR200W, strain rpn10, stronger effect = lower value 1.01 | locus YIL066C, strain RNR3, stronger effect = lower value 1.01 | locus YIL073C, strain SPO22, stronger effect = lower value 0.985 | locus YIL125W, strain kgd1, stronger effect = lower value 0.992 | locus YIR030C, strain dcg1, stronger effect = lower value 0.981 | locus YJL092W, strain hpr5, stronger effect = lower value 0.992 | locus YJL095W, strain BCK1 (second series), stronger effect = lower value 1.02 | locus YJL095W, strain BCK1, stronger effect = lower value 1.04 and 0.957 | locus YJL115W, strain asf1, stronger effect = lower value 0.984 | locus YJL129C, strain trk1, stronger effect = lower value 1 | locus YJL134W, strain LCB3, stronger effect = lower value 1.02 | locus YJL154C, strain vps35, stronger effect = lower value 1 | locus YJL164C, strain tpk1, stronger effect = lower value 1.01 | locus YJL166W, strain qcr8, stronger effect = lower value 0.99 | locus YJL168C, strain set2, stronger effect = lower value 0.989 | locus YJL187C, strain SWE1 (second series), stronger effect = lower value 1.02 | locus YJL187C, strain SWE1, stronger effect = lower value 1.02 | locus YJR043C, strain POL32, stronger effect = lower value 0.993 | locus YJR066W, strain TOR1, stronger effect = lower value 0.986 | locus YKL009W, strain mrt4, stronger effect = lower value 1.04
